Results taken from PubChem BioAssay (EPA / NIEHS).
Inconclusive results are not listed. Activity calls are given as the source filed them. The calls were made as follows: active = hit-call score of the fitted dose curve at least 0.9, where 1 is the maximum; inconclusive = response in the unintended direction; inactive = score below 0.9.

What was measured:
[1] = target: human Caspase 10 (CASP10), CASP10 (gene 843) (UniProt Q92851); assay: NVS_ENZ_hCASP10: NovaScreen (NVS) Enzymatic Assay for human Caspase 10 (CASP10) (AID 2283133)
Chain of human Caspase 10 (CASP10), CASP10 (gene 843) (Q92851 whole entry, looked up): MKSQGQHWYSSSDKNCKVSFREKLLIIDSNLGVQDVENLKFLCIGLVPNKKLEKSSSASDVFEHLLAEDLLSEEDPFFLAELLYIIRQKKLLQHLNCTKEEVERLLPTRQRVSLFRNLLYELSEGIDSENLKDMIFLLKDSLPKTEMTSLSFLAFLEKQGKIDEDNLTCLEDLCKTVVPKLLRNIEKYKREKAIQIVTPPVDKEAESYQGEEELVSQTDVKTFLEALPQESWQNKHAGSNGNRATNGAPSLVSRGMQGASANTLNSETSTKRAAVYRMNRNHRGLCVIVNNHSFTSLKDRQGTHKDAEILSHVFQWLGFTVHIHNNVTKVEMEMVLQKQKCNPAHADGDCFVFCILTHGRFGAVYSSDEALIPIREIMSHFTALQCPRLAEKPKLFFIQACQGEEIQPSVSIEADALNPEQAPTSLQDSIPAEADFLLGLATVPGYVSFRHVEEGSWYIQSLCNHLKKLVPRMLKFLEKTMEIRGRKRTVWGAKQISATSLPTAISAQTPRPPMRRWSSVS
Summary of the method: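 Recombinant human caspase-10 from E. coli, cell-free fluorogenic substrate assay read 1 h after dosing. Primary duplicate screen at 25 uM; hits (e.g. ≥30% inhibition) run singly in concentration-response up to 50 uM, normalised to DMSO.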

[2] = target: human Casein Kinase 2- alpha 2 beta 2 (CK2a2b2), CSNK2A1 (gene 1457) (UniProt P68400); assay: NVS_ENZ_hCK2a2b2: NovaScreen (NVS) Enzymatic Assay for human Casein Kinase 2- alpha 2 beta 2 (CK2a2b2) (AID 2283147)
Chain of human Casein Kinase 2- alpha 2 beta 2 (CK2a2b2), CSNK2A1 (gene 1457) (P68400 whole entry, looked up): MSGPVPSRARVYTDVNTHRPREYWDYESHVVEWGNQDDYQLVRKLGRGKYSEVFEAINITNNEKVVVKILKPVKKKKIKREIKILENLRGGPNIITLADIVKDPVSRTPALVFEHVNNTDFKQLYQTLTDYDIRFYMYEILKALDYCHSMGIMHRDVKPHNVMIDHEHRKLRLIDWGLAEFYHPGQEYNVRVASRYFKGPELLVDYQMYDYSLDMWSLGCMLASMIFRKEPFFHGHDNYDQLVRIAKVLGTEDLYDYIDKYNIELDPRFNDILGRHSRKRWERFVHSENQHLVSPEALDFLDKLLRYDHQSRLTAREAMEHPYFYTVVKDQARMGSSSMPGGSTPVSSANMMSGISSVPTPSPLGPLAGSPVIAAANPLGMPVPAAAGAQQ
Summary of the method: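 Cell-free recombinant CK2 α2β2 holoenzyme with a fluorescent peptide substrate; product separated by electrophoretic mobility shift and read 1 h after dosing. Single-point screen at 25 uM in duplicate; actives were followed with concentration-response up to 50 uM versus DMSO.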

[3] = target: human Acid Phosphatase 1 (ACP1), ACP1 (gene 52) (UniProt P24666); assay: NVS_ENZ_hACP1: NovaScreen (NVS) Enzymatic Assay for human Acid Phosphatase 1 (ACP1) (AID 2283136)
Chain of human Acid Phosphatase 1 (ACP1), ACP1 (gene 52) (P24666 whole entry, looked up): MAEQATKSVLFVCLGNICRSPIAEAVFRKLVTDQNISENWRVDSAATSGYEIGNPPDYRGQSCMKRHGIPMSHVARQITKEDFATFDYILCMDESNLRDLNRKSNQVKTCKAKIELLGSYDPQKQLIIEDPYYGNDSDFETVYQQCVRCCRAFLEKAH
Summary of the method: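 Recombinant enzyme expressed in Sf9 cells, tested cell-free; activity read by fluorescence with electrophoretic mobility shift separation of substrate and product, 1.5 h after dosing. Primary screen in duplicate at 25 uM, actives then run in concentration series; loss of signal versus DMSO.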

[4] = target: human Caspase 4 (CASP4), CASP4 (gene 837) (UniProt P49662); assay: NVS_ENZ_hCASP4: NovaScreen (NVS) Enzymatic Assay for human Caspase 4 (CASP4) (AID 2283143)
Chain of human Caspase 4 (CASP4), CASP4 (gene 837) (P49662 whole entry, looked up): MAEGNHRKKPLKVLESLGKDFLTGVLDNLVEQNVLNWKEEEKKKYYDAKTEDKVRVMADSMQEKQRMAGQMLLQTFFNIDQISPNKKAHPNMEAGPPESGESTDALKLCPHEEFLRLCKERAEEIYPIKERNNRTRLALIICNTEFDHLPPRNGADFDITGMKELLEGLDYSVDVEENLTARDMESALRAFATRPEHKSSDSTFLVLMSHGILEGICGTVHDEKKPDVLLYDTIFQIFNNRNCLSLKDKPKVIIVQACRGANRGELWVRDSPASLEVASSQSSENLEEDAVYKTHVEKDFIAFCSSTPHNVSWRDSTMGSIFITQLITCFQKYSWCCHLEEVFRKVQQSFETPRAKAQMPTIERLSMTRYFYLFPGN
Summary of the method: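 The cell-free assay used E. coli-expressed enzyme with a fluorogenic substrate, read 2 h after dosing. Signal loss was scored versus DMSO. Screening was in duplicate at 25 uM, then singleton concentration-response up to 50 uM.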

[5] = target: human Elastase, ELANE (gene 1991) (UniProt P08246); assay: NVS_ENZ_hElastase: NovaScreen (NVS) Enzymatic Assay for human Elastase (AID 2283153)
Chain of human Elastase, ELANE (gene 1991) (P08246 whole entry, looked up): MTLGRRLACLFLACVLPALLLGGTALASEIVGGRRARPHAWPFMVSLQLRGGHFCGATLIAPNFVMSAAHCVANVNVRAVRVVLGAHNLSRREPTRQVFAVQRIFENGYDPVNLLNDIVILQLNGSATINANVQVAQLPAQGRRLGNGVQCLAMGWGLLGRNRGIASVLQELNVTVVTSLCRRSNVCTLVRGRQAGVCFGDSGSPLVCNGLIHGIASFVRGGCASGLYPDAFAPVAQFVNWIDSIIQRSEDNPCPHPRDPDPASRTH
Summary of the method: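 Cell-free elastase from human neutrophils, 1.5 h after dosing, activity read by absorbance. Primary screen in duplicate at 25 uM; hits (e.g., 30% inhibition) rerun in singleton concentration-response up to 50 uM, fitted versus DMSO.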

[6] = target: human Colony Stimulating Factor 1 Receptor (CSF1R), CSF1R (gene 1436) (UniProt P07333); assay: NVS_ENZ_hCSF1R: NovaScreen (NVS) Enzymatic Assay for human Colony Stimulating Factor 1 Receptor (CSF1R) (AID 2283150)
Chain of human Colony Stimulating Factor 1 Receptor (CSF1R), CSF1R (gene 1436) (P07333 whole entry, looked up): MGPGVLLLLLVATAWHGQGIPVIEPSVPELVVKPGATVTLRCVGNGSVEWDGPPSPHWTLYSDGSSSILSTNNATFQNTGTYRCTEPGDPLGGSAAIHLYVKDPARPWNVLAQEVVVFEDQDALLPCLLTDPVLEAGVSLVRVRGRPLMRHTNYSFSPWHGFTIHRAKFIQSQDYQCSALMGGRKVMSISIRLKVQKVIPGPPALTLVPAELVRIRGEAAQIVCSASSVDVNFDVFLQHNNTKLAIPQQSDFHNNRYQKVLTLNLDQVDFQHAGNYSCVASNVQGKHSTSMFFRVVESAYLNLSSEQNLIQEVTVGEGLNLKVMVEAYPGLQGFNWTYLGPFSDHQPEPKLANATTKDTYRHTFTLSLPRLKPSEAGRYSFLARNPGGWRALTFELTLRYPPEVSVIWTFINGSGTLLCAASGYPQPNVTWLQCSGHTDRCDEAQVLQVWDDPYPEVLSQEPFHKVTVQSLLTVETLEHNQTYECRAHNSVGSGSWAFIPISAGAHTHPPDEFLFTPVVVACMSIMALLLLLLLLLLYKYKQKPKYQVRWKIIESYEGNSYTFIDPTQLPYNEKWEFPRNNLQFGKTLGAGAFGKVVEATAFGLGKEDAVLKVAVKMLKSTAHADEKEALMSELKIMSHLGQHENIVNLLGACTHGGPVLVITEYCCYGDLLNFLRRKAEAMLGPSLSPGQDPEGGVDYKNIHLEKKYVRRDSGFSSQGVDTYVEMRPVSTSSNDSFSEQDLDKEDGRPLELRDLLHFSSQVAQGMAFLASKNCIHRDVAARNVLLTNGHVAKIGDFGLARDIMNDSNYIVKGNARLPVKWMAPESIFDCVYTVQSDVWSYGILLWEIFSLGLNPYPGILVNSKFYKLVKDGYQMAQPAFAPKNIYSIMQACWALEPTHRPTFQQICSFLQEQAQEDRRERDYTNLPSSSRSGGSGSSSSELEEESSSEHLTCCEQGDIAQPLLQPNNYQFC
Summary of the method: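 Cell-free recombinant human CSF1R kinase with fluorescent substrate, product separated by electrophoretic mobility shift; read 1 h after dosing. Primary screen at 25 uM in duplicate, actives then in concentration-response up to 50 uM, relative to DMSO.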

[7] = target: human Beta-secretase (BACE), BACE1 (gene 23621) (UniProt P56817); assay: NVS_ENZ_hBACE: NovaScreen (NVS) Enzymatic Assay for human Beta-secretase (BACE) (AID 2283140);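 also: hits are inhibitors that reduce fluorescent substrate signal versus DMSO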
Chain of human Beta-secretase (BACE), BACE1 (gene 23621) (P56817 whole entry, looked up): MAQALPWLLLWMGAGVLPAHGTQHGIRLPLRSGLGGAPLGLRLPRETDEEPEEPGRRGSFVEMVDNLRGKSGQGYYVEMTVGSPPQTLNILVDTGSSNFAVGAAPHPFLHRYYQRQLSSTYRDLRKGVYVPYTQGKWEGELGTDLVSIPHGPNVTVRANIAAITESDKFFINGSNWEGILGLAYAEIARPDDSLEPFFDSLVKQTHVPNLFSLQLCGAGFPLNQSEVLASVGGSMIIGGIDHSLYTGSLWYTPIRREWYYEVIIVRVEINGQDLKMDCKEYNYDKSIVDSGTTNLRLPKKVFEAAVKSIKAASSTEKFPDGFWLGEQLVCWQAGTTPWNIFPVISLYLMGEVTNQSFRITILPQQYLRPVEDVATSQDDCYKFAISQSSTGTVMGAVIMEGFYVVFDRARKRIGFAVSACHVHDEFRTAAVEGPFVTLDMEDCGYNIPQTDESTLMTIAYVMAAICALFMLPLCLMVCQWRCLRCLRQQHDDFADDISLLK
Summary of the method: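 Compounds were first tested in duplicate at 25 uM, then actives in concentration series, against recombinant BACE1 from SF9 cells. Enzyme activity was measured by fluorescence intensity 1 hour after dosing, with DMSO as negative control.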

[8] = target: human AKT serine/threonine Kinase 2 (AKT2), AKT2 (gene 208) (UniProt P31751); assay: NVS_ENZ_hAKT2: NovaScreen (NVS) Enzymatic Assay for human AKT serine/threonine Kinase 2 (AKT2) (AID 2283141)
Chain of human AKT serine/threonine Kinase 2 (AKT2), AKT2 (gene 208) (P31751 whole entry, looked up): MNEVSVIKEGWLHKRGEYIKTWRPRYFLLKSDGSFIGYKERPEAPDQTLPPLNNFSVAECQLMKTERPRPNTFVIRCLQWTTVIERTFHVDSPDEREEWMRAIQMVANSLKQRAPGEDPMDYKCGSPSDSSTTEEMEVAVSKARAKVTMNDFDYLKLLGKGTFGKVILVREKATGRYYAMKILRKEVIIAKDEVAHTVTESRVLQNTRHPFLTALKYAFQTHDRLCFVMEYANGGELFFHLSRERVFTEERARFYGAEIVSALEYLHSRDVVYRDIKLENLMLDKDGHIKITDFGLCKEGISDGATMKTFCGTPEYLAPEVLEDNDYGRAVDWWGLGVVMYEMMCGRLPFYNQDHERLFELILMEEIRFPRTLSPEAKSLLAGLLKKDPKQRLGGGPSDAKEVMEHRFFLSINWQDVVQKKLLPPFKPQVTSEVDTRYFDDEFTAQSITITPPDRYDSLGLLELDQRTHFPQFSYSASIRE
Summary of the method: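 Cell-free fluorescence/electrophoretic mobility shift readout of recombinant human AKT2 activity, 1 h after chemical dosing. Duplicate primary screen at 25 uM, then singleton concentration-response up to 50 uM; loss of signal versus DMSO baseline.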

[9] = target: human Casein Kinase 1-delta (CK1D), CSNK1D (gene 1453) (UniProt P48730); assay: NVS_ENZ_hCK1D: NovaScreen (NVS) Enzymatic Assay for human Casein Kinase 1-delta (CK1D) (AID 2283148)
Chain of human Casein Kinase 1-delta (CK1D), CSNK1D (gene 1453) (P48730 whole entry, looked up): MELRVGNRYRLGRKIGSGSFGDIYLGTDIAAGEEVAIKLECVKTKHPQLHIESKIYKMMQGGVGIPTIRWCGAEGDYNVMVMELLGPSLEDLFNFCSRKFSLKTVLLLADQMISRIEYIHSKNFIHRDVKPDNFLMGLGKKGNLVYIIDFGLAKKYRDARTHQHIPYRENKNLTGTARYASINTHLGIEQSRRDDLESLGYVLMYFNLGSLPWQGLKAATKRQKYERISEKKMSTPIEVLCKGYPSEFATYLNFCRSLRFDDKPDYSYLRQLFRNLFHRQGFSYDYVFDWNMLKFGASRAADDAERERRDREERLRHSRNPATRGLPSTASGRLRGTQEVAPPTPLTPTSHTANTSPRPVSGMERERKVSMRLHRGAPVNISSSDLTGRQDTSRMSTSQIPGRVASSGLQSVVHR
Summary of the method: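 Recombinant human CK1-delta, cell-free; fluorescent substrate with electrophoretic mobility-shift separation of product, read 1 h after dosing. Single 25 uM duplicate screen, then concentration-response up to 50 uM; loss of signal vs DMSO.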

[10] = target: human Caspase 8 (CASP8), CASP8 (gene 841) (UniProt Q14790); assay: NVS_ENZ_hCASP8: NovaScreen (NVS) Enzymatic Assay for human Caspase 8 (CASP8) (AID 2283146)
Chain of human Caspase 8 (CASP8), CASP8 (gene 841) (Q14790 whole entry, looked up): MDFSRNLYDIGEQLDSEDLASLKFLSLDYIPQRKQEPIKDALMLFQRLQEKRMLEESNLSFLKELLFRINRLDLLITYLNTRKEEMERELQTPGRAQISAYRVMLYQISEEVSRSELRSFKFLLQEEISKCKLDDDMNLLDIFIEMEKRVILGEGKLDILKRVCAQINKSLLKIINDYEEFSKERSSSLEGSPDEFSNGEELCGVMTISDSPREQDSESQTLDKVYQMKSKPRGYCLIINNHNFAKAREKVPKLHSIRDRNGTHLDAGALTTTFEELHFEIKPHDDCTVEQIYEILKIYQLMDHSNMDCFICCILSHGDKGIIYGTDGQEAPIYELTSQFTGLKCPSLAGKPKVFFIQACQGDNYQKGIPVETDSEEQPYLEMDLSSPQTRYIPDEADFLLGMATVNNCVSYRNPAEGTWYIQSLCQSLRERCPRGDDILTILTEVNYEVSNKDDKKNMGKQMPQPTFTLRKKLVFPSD
Summary of the method: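 E. coli-expressed enzyme was used in a cell-free fluorogenic substrate assay read 1 h after dosing. Loss of signal was scored relative to DMSO, and the primary screen was run in duplicate at 25 uM.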

O=C(O)c1cc(Oc2ccc(C(F)(F)F)cc2Cl)ccc1[N+](=O)[O-]
outcome [1]: inactive
outcome [2]: inactive

CCc1cccc(CC)c1N(COC)C(=O)CCl
outcome [1]: inactive

S=C1NCCN1
outcome [3]: inactive
outcome [4]: inactive
outcome [5]: inactive

CN(C)[C@@H]1C(=O)C(C(N)=O)=C(O)[C@@]2(O)C(=O)C3=C(O)c4c(O)cccc4[C@@](C)(O)[C@H]3[C@H](O)[C@@H]12
AC50 [3]: 23.1 µM (active)
AC50 [4]: 11.9 µM (active)
AC50 [2]: 23.1 µM (active)
AC50 [6]: 12.5 µM (active)

CC(C)[C@H](C(=O)O[C@H](C#N)c1cccc(Oc2ccccc2)c1)c1ccc(Cl)cc1
outcome [5]: inactive

CCCCSP(=O)(SCCCC)SCCCC
outcome [7]: inactive

CC(COc1ccc(Oc2ccccc2)cc1)Oc1ccccn1 (stereo not given)
AC50 [7]: 37.2 µM (active)

CSc1nnc(C(C)(C)C)c(=O)n1N
outcome [8]: inactive

CCC(=O)Nc1ccc(Cl)c(Cl)c1
outcome [4]: inactive
AC50 [9]: 23.6 µM (active)

Cc1nn(-c2cc(NS(C)(=O)=O)c(Cl)cc2Cl)c(=O)n1C(F)F
outcome [10]: inactive

Nc1nc(N)nc(NC2CC2)n1
outcome [10]: inactive
AC50 [9]: 16.3 µM (active)

CCCOc1nn(C(=O)NS(=O)(=O)c2ccccc2C(=O)OC)c(=O)n1C
outcome [6]: inactive
